Only some compounds are listed: those with a hit (about 2.4% of all), similar ones and a draw of the others.
WRN helicase inh: qHTS for Inhibitors of WRN Helicase | Bifunctional 3'-5' exonuclease/ATP-dependent helicase WRN (Homo sapiens), Q14191 | 360,000 tested, 0.46% active | WRN helicase unwinding, fluorescent forked duplex, kinetic | Potency, µM (titrated, usually from 114 µM), actives largely listed as inhibitors; further: nearly all actives have a fitted effect of over 55% in size
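Fluorescence dequenching readout, ex 525 nm/em 598 nm, kinetic mode: forked duplex DNA (100 nM final) with adjacent fluorophore and quencher unwound by WRN (20 nM final) with 2 mM ATP. Compound preincubation 15 min, room temperature.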
FEN1 inhibitor: qHTS Assay for the Inhibitors of Human Flap endonuclease 1 (FEN1) | P39748 | Recombinant FEN1 flap cleavage, fluorescence, 15 min | Potency, µM (top dose mostly 114 µM), hits mostly inhibitors | 390,000 tested, 0.35% active | AID 588795, 2011; further: nearly all actives have a fitted effect of over 65% in size
Target sequence (P39748 whole entry, looked up): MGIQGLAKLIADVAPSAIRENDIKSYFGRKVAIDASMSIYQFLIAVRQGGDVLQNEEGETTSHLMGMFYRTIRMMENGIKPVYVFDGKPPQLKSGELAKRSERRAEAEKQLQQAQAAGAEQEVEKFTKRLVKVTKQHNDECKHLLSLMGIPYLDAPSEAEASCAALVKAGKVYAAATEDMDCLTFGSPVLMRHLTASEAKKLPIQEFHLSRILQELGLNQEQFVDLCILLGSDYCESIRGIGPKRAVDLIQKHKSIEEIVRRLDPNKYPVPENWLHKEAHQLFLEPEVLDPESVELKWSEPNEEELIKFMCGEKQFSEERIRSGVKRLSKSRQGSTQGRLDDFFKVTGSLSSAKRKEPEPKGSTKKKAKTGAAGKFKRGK
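Potency values derive from four-parameter Hill fits of normalized qHTS data. The reaction used 10 nM FEN1 preincubated 15 min at room temperature with compound, then 50 nM DNA substrate, read at 0 and 15 min.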
POLH inh: qHTS for Inhibitors of Polymerase Eta; DNA polymerase eta (Homo sapiens), Q9Y253; recombinant Pol eta, fluorescent DNA replication assay; Potency, µM (doses to about 114 µM), hits mostly inhibitors; 390,000 tested, 1.2% active; AID 588591, 2011
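Fluorescent replication assay: 50 nM final substrate added after a 15 min room-temperature compound preincubation with 10 nM enzyme. Signal taken at 0 min and again at 10 min.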
POLK inh: qHTS for Inhibitors of Polymerase Kappa. 400,000 tested, 0.53% active. AID 588579, 2011. Potency, µM (titrated, usually from 107 µM), hits mostly inhibitors. purified Pol kappa, fluorescent DNA synthesis assay, 10 min. DNA polymerase kappa (Homo sapiens), Q9UBT6
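10 nM Pol kappa preincubated 15 min at room temperature with compounds, then reaction started with substrate at 50 nM final. Fluorescence read kinetically at 0 and 10 min; buffer-only wells served as negative control.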
POLI inh: qHTS for Inhibitors of Polymerase Iota; DNA polymerase iota (Homo sapiens), Q9UNA4; Pol iota fluorescent replication assay, 10 min; Potency, µM (top dose mostly 115 µM), most hits filed as inhibitors; 390,000 tested, 1% active; AID 588590, 2011
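Fluorescent replication assay read twice, at 0 min and 10 min after adding 50 nM (final) substrate. Enzyme (10 nM) and compounds were first incubated 15 min at room temperature; enzyme-free buffer wells were negative controls.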
Pol beta inh: qHTS Assay for Inhibitors of DNA Polymerase Beta; Potency, µM (titrated, usually from 114 µM), most hits filed as inhibitors; Pol beta primer extension/strand displacement, fluorescence kinetic; 340,000 tested, 1.3% active; AID 485314, 2010
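Preincubation: enzyme (10 nM) with compound, 15 min, RT. Reaction: substrate added to 50 nM final. Reads: 0 and 10 min. Analysis: normalized, Hill fit.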
Hits are given with their value; 0 = inactive; ? = inconclusive; - = no result shown; [ ] = another dose, or the depositor's remark. The call rests on the fitted dose curve; in most records, active means well fitted curve in the direction sought with a large enough effect; inconclusive means small, poorly fitted or top-dose-only effect, or another doubt; inactive means no such curve, though single readings can be large; an effect the other way counts as inactive or inconclusive.

SMILES	WRN helicase inh	FEN1 inhibitor	POLH inh	POLK inh	POLI inh	Pol beta inh
CCOc1ccc(-c2ccc(/C=C3/C(=N)N4C=CSC4=NC3=O)o2)c([N+](=O)[O-])c1	0	0	?	0	0	0
Oc1c(Cl)cc(Cl)cc1Sc1cc(Cl)cc(Cl)c1O	-	-	-	?	-	22.4µM
CCOC(=O)C1=C(C)N=c2s/c(=C\c3ccc(OCC(=O)O)cc3)c(=O)n2C1c1ccccc1 (configuration not stated)	?	0	?	0	0	0
Cc1ccc(C)c(NC(=O)Cc2ccc(S(=O)(=O)N3CCCCC3)s2)c1	0	0	?	0	0	0
CC1CCN(C(=O)COC(=O)/C=C/c2ccc([N+](=O)[O-])cc2)CC1	0	0	0	0	0	-
COc1cccc(/C=C/c2[nH]c(=O)[nH]c(=O)c2[N+](=O)[O-])c1O	0[11.6 µM]	0	50.1µM	0	11.2µM	0
Fc1ccc(C[n+]2csc3ccccc32)cc1	56µM	0	0	0	0	0
CC1CCCN(S(=O)(=O)c2cc(C(=O)NCCc3ccc(S(N)(=O)=O)cc3)ccc2Cl)C1 (configuration not stated)	0	0	?	0	0	-
Cc1cccc(CNc2nc(-c3ccccc3CN(C)C)nc3ccccc23)c1	-	-	-	0	-	-
COc1ccc(OC)c(NC(=O)c2cccn2-c2nnc(N3CCCCC3)s2)c1	-	0	0	0	0	0
COc1cccc(OC)c1-c1nn2c(-c3cc(-c4ccccc4)n[nH]3)nnc2s1	39.8µM	28.2µM	6.31µM	28.2µM	28.2µM	?
O=C(C[n+]1ccc(CCSc2ccc(F)cc2)cc1)c1ccccc1	39.8µM	39.8µM	0	0	0	0
Cc1ccc2cc(C#N)c(SCC(=O)NCc3ccco3)nc2c1	0	0	?	0	?	22µM
CCN(CC)C(=O)CSc1nc2ccc(NC(=O)CSc3nccn3C)cc2s1	0	0	0	0	25µM	5.6µM
Cc1ccsc1CCN1C(=O)N(c2ccccc2)C(=O)C1CC(=O)Nc1ccc(Cl)cc1 (configuration not stated)	-	0	0	0	0	0
Cc1ccccc1NC(=O)C(=Cc1ccc(C(=O)O)cc1)C(=O)Nc1ccccc1C	0	0	56µM	0	?	0
Cc1c(C)c2cc3c(c(C)c2oc1=O)OCN(CCc1ccc(F)cc1)C3	-	0	0	0	0	0
O=C(COc1ccccc1[N+](=O)[O-])Nc1cccc(S(=O)(=O)NC2=NCCCCC2)c1	0	0	20µM	0	79µM	-
O=C1C=CC2(O[C@H](c3ccccc3)[C@@H](c3ccccc3)O2)[C@H](Sc2ccccc2O)C1	11µM	0	?	0	22µM	-
O=C(NC1CCCCC1)c1c[nH]c2ccc(S(=O)(=O)Nc3ccccc3F)cc2c1=O	-	0	?	0	?	25µM
Cc1cccc(C)c1OC[C@H](C)N	-	-	-	0[12 µM]	-	-
CC(Cc1c[nH]c2ccccc12)C(=O)O (configuration not stated)	0[11.6 µM]	0	0	?	0	7.1µM
O=C(COc1ccccc1/C=C1\SC(=O)NC1=O)Nc1ccccc1	?	0	17.8µM	0	?	0
O=C(NCc1cccnc1)c1ccc(-c2cc3ccccc3oc2=O)cc1	0[11.6 µM]	0	0	0	79µM	?
Cc1ccc(C)c(NC(=O)c2nc(S(=O)(=O)Cc3ccc(F)cc3)ncc2Cl)c1	-	0	89.1µM	0	?	31.6µM
CCCCNc1nc(=S)[nH]c2cc(OC)c(OC)cc12	0	0	0	0	0	89µM
Cn1cccc1/C=C1\SC(=S)N(CC(=O)O)C1=O	0	0	0	0	0	0
O=C(CCS(=O)(=O)c1ccc(Br)cc1)NC1CCCCCC1	0[11.6 µM]	0	25.1µM	0	0	?
COc1ccc(Br)cc1/C=C(\C(=O)O)c1ccc(S(=O)(=O)N2CCCC2)s1	?	0	22µM	?	?	-

Assay outcomes: PubChem, National Center for Advancing Translational Sciences (NCATS)
